How the values were obtained:
Conditions in all cases: concentration: 1 μM, replicates: in singlicate; n = 1
[1] = tested on: PRKCE
[2] = tested on: PRKCH
[3] = tested on: PRKCI
[4] = tested on: PRKCQ
[5] = tested on: PRKD1
[6] = tested on: PRKD2
[7] = tested on: PRKD3
[8] = tested on: PRKG1
[9] = tested on: PRKG2
[10] = tested on: T1, PRKR
T1 construct: gene EIF2AK2

[11] = tested on: PRKX
[12] = tested on: PRP4
[13] = tested on: T2, PYK2
T2 construct: gene PTK2B

[14] = tested on: QSK
[15] = tested on: RAF1
[16] = tested on: RET
[17] = tested on: RIOK1
[18] = tested on: RIOK2
[19] = tested on: RIOK3
[20] = tested on: RIPK1
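Also: KINOMEscan kinase panel screen.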

| SMILES | %Inh [1] [%] | %Inh [2] [%] | %Inh [3] [%] | %Inh [4] [%] | %Inh [5] [%] | %Inh [6] [%] | %Inh [7] [%] | %Inh [8] [%] | %Inh [9] [%] | %Inh [10] [%] | %Inh [11] [%] | %Inh [12] [%] | %Inh [13] [%] | %Inh [14] [%] | %Inh [15] [%] | %Inh [16] [%] | %Inh [17] [%] | %Inh [18] [%] | %Inh [19] [%] | %Inh [20] [%] |
| --- | --- | --- | --- | --- | --- | --- | --- | --- | --- | --- | --- | --- | --- | --- | --- | --- | --- | --- | --- | --- |
| COc1ccc(Nc2nccc(N3CCC(NS(=O)(=O)c4ccc(NC(C)=O)cc4)C3)n2)cc1 (centres unmarked) [GSK1379729] | 22 | 22 | 22 | 10 | 25 | 0 | 41 | 12 | 0 | 0 | 2 | 14 | 0 | 11 | 18 | 28 | 38 | 9 | 29 | 28 |
| CCC(=O)c1c(-c2ccccc2)c2cc(Cl)ccc2c(=O)n1Cc1cc(S(C)(=O)=O)n(CC(F)F)n1 | 0 | 6 | 0 | 8 | 0 | 0 | 0 | 0 | 0 | 0 | 1 | 6 | 0 | 0 | 6 | 0 | 0 | 13 | 25 | 1 |
| CCC(=O)c1c(-c2ccccc2)c2cc(Cl)ccc2c(=O)n1Cc1cc(C(=O)NC2CC2)n(C)n1 | 20 | 0 | 0 | 41 | 0 | 3 | 0 | 0 | 0 | 0 | 0 | 0 | 0 | 0 | 40 | 0 | 0 | 17 | 10 | 0 |
| COc1cccc(C2=C(N(C)c3ccccc3)C(=O)NC2=O)c1 [SB-334865] | 25 | 5 | 7 | 0 | 6 | 0 | 10 | 0 | 0 | 0 | 25 | 41 | 8 | 1 | 12 | 17 | 39 | 0 | 0 | 0 |
| O=C(NCc1cccs1)c1cc(C(=O)c2c(Cl)cccc2Cl)c[nH]1 [GW823670] | 9 | 0 | 0 | 0 | 35 | 3 | 13 | 0 | 0 | 0 | 0 | 0 | 0 | 0 | 0 | 2 | 5 | 0 | 0 | 0 |
| COc1cc(OC)cc(-c2cc3cnc(N)nc3nc2NC(=O)NC(C)(C)C)c1 | 51 | 0 | 2 | 0 | 0 | 0 | 0 | 14 | 0 | 16 | 5 | 0 | 4 | 0 | 0 | 32 | 8 | 0 | 45 | 0 |
| Cc1cccc(-c2cc(-c3c[nH]nc3-c3ccccn3)ccn2)c1 [GW679395] | 13 | 0 | 4 | 35 | 57 | 48 | 22 | 0 | 0 | 0 | 12 | 22 | 0 | 3 | 3 | 48 | 6 | 0 | 0 | 0 |
| COc1cc2nccc(Nc3ccc(OCc4ccc(NC(C)=O)cc4)cc3)c2cc1OC.Cl [GW440135] | 10 | 14 | 0 | 0 | 0 | 11 | 2 | 10 | 0 | 0 | 7 | 50 | 26 | 15 | 18 | 11 | 0 | 0 | 0 | 0 |
| CN1C(=O)C(Nc2cc(Cl)c(O)c(Cl)c2)=C(c2ccc(Cl)cc2)C1=O [SB-404321] | 0 | 0 | 3 | 0 | 54 | 0 | 0 | 0 | 0 | 4 | 0 | 17 | 1 | 0 | 10 | 0 | 0 | 0 | 0 | 0 |
| COc1cc2ncn(-c3cc(OCc4ccc(S(C)(=O)=O)cc4)c(C(N)=O)s3)c2cc1OC [GW869979] | 20 | 0 | 12 | 0 | 0 | 0 | 18 | 0 | 0 | 0 | 0 | 0 | 0 | 27 | 0 | 26 | 0 | 8 | 0 | 18 |
| COc1cccc(-n2cnc3c(N)ncnc32)c1 [SKF-97416] | 33 | 0 | 25 | 1 | 0 | 0 | 0 | 19 | 14 | 13 | 32 | 0 | 0 | 28 | 0 | 0 | 0 | 22 | 0 | 0 |
| COc1ccc(-n2cnc3c(N)ncnc32)cc1 [SKF-97236] | 0 | 23 | 28 | 0 | 0 | 1 | 5 | 14 | 33 | 0 | 15 | 0 | 0 | 0 | 0 | 34 | 14 | 28 | 0 | 0 |
| COc1cccc(C2=C(Nc3cccc(C(=O)O)c3)C(=O)NC2=O)c1 [SB-390770] | 15 | 28 | 100 | 11 | 0 | 0 | 0 | 0 | 0 | 0 | 7 | 49 | 0 | 0 | 11 | 17 | 14 | 6 | 0 | 0 |
| O=C(Nc1n[nH]c2nc(-c3ccccc3)c(Br)cc12)C1CC1 [SB-708998] | 0 | 15 | 26 | 0 | 0 | 0 | 17 | 14 | 0 | 0 | 0 | 3 | 0 | 0 | 14 | 74 | 35 | 17 | 24 | 48 |
| Cn1c(=O)c(F)c(Nc2ccc(I)cc2F)c2c(=O)n(OC[C@H](O)CO)cnc21 | 0 | 0 | 34 | 6 | 0 | 0 | 0 | 8 | 7 | 0 | 0 | 0 | 17 | 0 | 37 | 11 | 5 | 0 | 23 | 0 |
| Cc1cccc(-c2nc(Nc3ccc4c(cnn4C)c3)c3ccccc3n2)n1 [GW876731] | 15 | 0 | 0 | 0 | 99.2 | 99.6 | 90.2 | 9 | 0 | 0 | 0 | 0 | 0 | 0 | 29 | 4 | 0 | 0 | 0 | 0 |
| COc1cc2ncn(-c3cc(OCCCc4ccccc4)c(C(N)=O)s3)c2cc1OC [GSK205189] | 0 | 0 | 13 | 19 | 0 | 23 | 0 | 0 | 0 | 0 | 3 | 0 | 5 | 0 | 0 | 0 | 26 | 0 | 12 | 0 |
| Cc1cc(Nc2nc(-c3cccc(C)n3)nc3ccccc23)ccn1 [GW872411] | 0 | 0 | 0 | 0 | 99.4 | 99.9 | 76 | 14 | 0 | 0 | 0 | 0 | 14 | 0 | 0 | 0 | 0 | 0 | 0 | 0 |
| CCn1c(-c2nonc2N)nc2ccccc21 [SB-693162/GW549034] | 44 | 17 | 31 | 16 | 0 | 3 | 0 | 0 | 67 | 0 | 24 | 0 | 0 | 0 | 0 | 22 | 0 | 14 | 0 | 0 |
